Experimental data taken from PubChem BioAssay (NCATS).
Where “and” joins values, the source holds several entries; their conditions need not be identical. Identical values can stand only once. Results filed as inconclusive are left out. Values without a mark were called inactive. Calls of active or inactive are those of the source. The call rests on the fitted dose curve; in most records, active means well fitted inhibition curve with a large enough effect; inconclusive means small, poorly fitted or top-dose-only effect; inactive means flat fitted curve, though single readings scatter.

System: CRL-7250
Experiment: Cytotoxic Profiling of Annotated Libraries Using Quantitative High-Throughput Screening (AID 1296008); further: nearly all actives have a fitted effect of over 60% in size
Conditions: Five cell lines viability, CellTiter-Glo ATP luminescence, 48-72 h; max response: active compounds read low
Outline: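 Compounds were pin-transferred onto cells and incubated 48 or 72 hr at 37 degree Celsius, 95% humidity. CellTiter-Glo was added, plates sat 10 min at room temperature, then ATP-coupled luminescence was imaged as the viability read-out.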
On the % scale 0 is the no-effect control and ±100 the full control effect; potency means the concentration at half of the fitted maximal effect.

Row | Structure (SMILES) | outcome | Potency | max response
1 | COC(=O)[C@@H](O)[C@H]1[C@@]2(C)CC3(O)[C@@H](C(=O)[C@H]2O)[C@]24O[C@]25CC(=O)O[C@@H](c2ccoc2)[C@]5(C)CCC4[C@]13C (some centres undefined) | inactive | – | –
2 | NCCCNc1ccc(Nc2nccc(Nc3cc(C4CC4)[nH]n3)n2)cc1 | – | 731 nM (active) | –
3 | C/C=C1\[C@H](O[C@@H]2O[C@H](CO)[C@@H](O)[C@H](O)[C@H]2O)OC=C2C(=O)OCCc3ccc(O)c(c3)Oc3ccc(cc3)CCOC(=O)C[C@H]21 | – | – | -21.9%
4 | COc1ccc(/C=C/C(=O)O[C@@H]2[C@@H](O)[C@@H](O)[C@H](O[C@@H]3C=C(CO)[C@H]4[C@H](O[C@@H]5O[C@H](CO)[C@@H](O)[C@H](O)[C@H]5O)OC=C[C@H]43)O[C@H]2C)cc1O | – | – | 0.875%
5 | CC(Oc1ccc2[nH]nc(/C=C/c3cnn(CCO)c3)c2c1)c1c(Cl)cncc1Cl (centres undefined) | – | 1460 nM (active) | –
6 | CCOCCn1nc(CC)c2nc(N3CCC(C(=O)O)CC3)nc(Nc3cc(C)ccn3)c21 | – | – | -0.41%
7 | CC(C)[C@@H](CS(=O)(=O)C(C)C)N1C(=O)[C@@](C)(CC(=O)O)C[C@H](c2cccc(Cl)c2)[C@H]1c1ccc(Cl)cc1 | – | 5.8 µM (active) and 1.86 µM (active) | –
8 | C[C@H](O)[C@H](O)/C=C/c1cccc(O)c1CO | – | – | -1.75%
9 | CC1(C)CC[C@]2(C(=O)O[C@@H]3O[C@H](CO[C@@H]4O[C@H](CO)[C@@H](O)[C@H](O)[C@H]4O[C@@H]4O[C@H](CO)[C@H](O)[C@H](O)[C@H]4O)[C@@H](O)[C@H](O[C@@H]4O[C@H](CO)[C@@H](O)[C@H](O)[C@H]4O)[C@H]3O)CC[C@]3(C)C(=CCC4[C@@]5(C)CC[C@H](O[C@@H]6OC[C@@H](O)[C@H](O)[C@H]6O)[C@@](C)(C(=O)O)C5CC[C@]43C)[C@@H]2C1 (some centres undefined) | – | – | -1.09%
